Several values for one entry are separate records, joined by “and”; a condition that tells them apart may be missing. Equal values may be shown once. Inconclusive results are not listed. Some compounds were tested as several samples or in several runs, with calls that do not always agree. Activity calls are given as the source filed them. Unless noted, the call rests on the fitted dose curve.
Legend:
[1] = Nuclear factor erythroid 2-related factor 2/antioxidant responsive element (Nrf2/ARE) small molecule agonists: qHTS cell viability counter screen in human keratinocytes (AID 1919968; active means well fitted curve in the direction sought with a large enough effect in the repeat runs; an effect the other way counts as inactive or inconclusive; further: nearly all actives have a fitted effect of over 55% in size; further: potency means the concentration at half of the fitted maximal effect)
How it was run: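 Fluorescence read-out from CellTiter-Fluor after 1 h at 37 C. Wells held HaCaT-derived ARE-luciferase reporter cells (1,500/well) treated 23 h with DMSO-dissolved compounds. Run in the same wells as the luciferase agonist read.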

[2] = Nuclear factor erythroid 2-related factor 2/antioxidant responsive element (Nrf2/ARE) small molecule agonists: luciferase reporter gene qHTS assay in human keratinocytes (AID 1919969); further: nearly all actives have a fitted effect of over 35% in size; further: potency means the concentration at half of the fitted maximal effect
[3] = molecular target: Gonadotropin-releasing hormone receptor (Homo sapiens) (UniProt P30968); experiment: Human gonadotropin-releasing hormone receptor (GnRHR) small molecule agonists, calcium flux assay in GnRHR-HEK293 cells (AID 1920063); further: nearly all actives have a fitted effect of over 35% in size
How it was run: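 Calcium-dye fluorescence, Ex/Em=480/540, recorded every 1 sec over 3 min after compound addition to GnRHR-HEK293 cells. Cells had been seeded 18 hours earlier and dye-loaded for 1 hour at 37 C. Fifteen concentrations, triplicates.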

[4] = molecular target: KiSS-1 receptor (Homo sapiens) (UniProt Q969F8); experiment: Human kisspeptin (KISS1R) small molecule agonists, calcium flux assay in KISS1R-HEK293 cells (AID 1920064; active means well fitted curve in the direction sought with a large enough effect in the repeat runs; an effect the other way counts as inactive or inconclusive)
How it was run: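 Calcium flux read-out: kinetic fluorescence at Ex/Em=480/540, 1 s intervals over 3 min, after pin-tool compound addition to dye-loaded KISS1R-HEK293 cells. Fifteen concentrations, triplicates.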

[5] = G protein-coupled receptor (GPCR) small molecule agonists, calcium flux assay: HEK293 wild type cell line counter screen (AID 1920065)
How it was run: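 Agonist mode; 18 h seeding at 37 C, 1 h dye load at 37 C; compounds pinned from DMSO, ATP as positive control; kinetic fluorescence 480/540 nm, 3 min, 1 s reads; 15 concentrations, triplicate.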

[6] = p53 small molecule agonists, cell-based qHTS assay with human liver microsomes: qHTS cell viability counter screen (AID 1963579); further: nearly all actives have a fitted effect of over 45% in size
How it was run: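 Seed p53RE-bla cells at 4,000 per well; incubate 5 h at 37 C; add compound, human liver microsomes and NADPH; incubate 16 h at 37 C; add CellTiter-Glo; after 30 min at room temperature, read luminescence.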

[7] = p53 small molecule agonists, cell-based qHTS assay with rat liver microsomes: qHTS cell viability counter screen (AID 1963580); further: nearly all actives have a fitted effect of over 45% in size
How it was run: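 Luminescent ATP readout (CellTiter-Glo, 30 min at room temperature) reports viability of p53RE-bla HCT-116 cells after 16 h at 37 C with test compounds under metabolic activation by rat liver microsomes and NADPH at 0.5 mg/mL final each.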

[8] = p53 small molecule agonists, cell-based qHTS assay: qHTS cell viability counter screen (AID 1963581); further: nearly all actives have a fitted effect of over 45% in size
How it was run: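 Cytotoxicity read-out: ATP-based luminescence (CellTiter-Glo, 30 min RT) measured in the same wells as the p53 reporter assay, HCT-116 p53RE-bla cells, 16 h compound exposure at 37 C.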

[9] = p53 small molecule agonists, cell-based qHTS assay (AID 1963582; active means well fitted activation curve with a large enough effect in the signal ratio in the repeat runs, not every such curve was filed as active; the % refers to the signal ratio)
How it was run: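 Fluorescence intensity read-out of a beta-lactamase reporter under a p53 response element. Cells were exposed to DMSO-dissolved compounds for 16 h at 37 C, then developed with FRET substrate for 2 h at RT.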

[10] = molecular target: 5-hydroxytryptamine receptor 2A (Homo sapiens) (UniProt P28223); experiment: 5-hydroxytryptamine receptor 2A (HTR2A) small molecule antagonists, cell-based qHTS assay (AID 1963586); further: nearly all actives have a fitted effect of over 45% in size
How it was run: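 CHO cells stably expressing human HTR2A were plated for 18 h at 37 C, then loaded with calcium dye for 1 h. Compounds were preincubated 5 min at room temperature before DOI (4 nM solution) was added. Kinetic fluorescence was read for 3 min.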

[11] = molecular target: 5-hydroxytryptamine receptor 2A (Homo sapiens) (UniProt P28223); experiment: 5-hydroxytryptamine receptor 2A (HTR2A) small molecule agonists, cell-based qHTS assay (AID 1963587); further: nearly all actives have a fitted effect of over 30% in size; further: potency means the concentration at half of the fitted maximal effect
How it was run: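 HTR2A-CHO cells, plated 18 h at 37 C/5% CO2, dye-loaded 1 h at 37 C; compounds in DMSO added by pin tool (agonist mode). Intracellular calcium flux read as kinetic fluorescence on FDSS over 2 min at 1 s intervals.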

[12] = molecular target: Muscarinic acetylcholine receptor M1 (Homo sapiens) (UniProt P11229); experiment: Cholinergic receptor muscarinic 1 (CHRM1) small molecule antagonists, cell-based qHTS assay (AID 1963588); further: nearly all actives have a fitted effect of over 40% in size
How it was run: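 Compounds were tested at 15 concentrations in three independent runs. Dye-loaded CHRM1-CHO cells were exposed 5 min at room temperature before stimulation by acetylcholine added at 50nM. Intracellular calcium was read kinetically on FDSS for 3 min.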

[13] = molecular target: Muscarinic acetylcholine receptor M1 (Homo sapiens) (UniProt P11229); experiment: Cholinergic receptor muscarinic 1 (CHRM1) small molecule agonists, cell-based qHTS assay (AID 1963589); further: nearly all actives have a fitted effect of over 35% in size
How it was run: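 Calcium flux read-out: kinetic fluorescence at 1 sec intervals after pin-tool compound addition to dye-loaded CHRM1-CHO cells (human M1). Agonist mode; 15 concentrations tested in triplicate independent runs.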

[14] = cAMP Responsive Elements (CRE) small molecule agonists, cell-based qHTS assay (AID 1963590)
How it was run: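 Beta-lactamase reporter readout: LiveBLAzer B/G FRET substrate, 2 h at room temperature, added after 3 h compound treatment of CRE-bla HEK 293T cells at 37 C/5% CO2.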

[15] = cAMP Responsive Elements (CRE) small molecule antagonists, cell-based qHTS assay (AID 1963591; active means well fitted inhibition curve with a large enough effect in the signal ratio in the repeat runs, not every such curve was filed as active; the % refers to the signal ratio)
How it was run: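 HEK293T CRE-bla; 18 h preincubation; compound pin-transfer; NKH477 0.25 uM final, 3 h, 37 C; LiveBLAzer FRET substrate 2 h RT.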

[16] = molecular target: Beta-2 adrenergic receptor (Homo sapiens) (UniProt P07550); experiment: Adrenergic beta2 receptor (ADRB2) small molecule antagonists, cell-based qHTS assay (AID 1963592); further: series mostly up to about 92 µM; nearly all actives have a fitted effect of over 50% in size
How it was run: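 Assay format: CHO-ADRB2 cells, 18-20hr seeding at 37C/5% CO2, then compound plus 1nM isoproterenol agonist mix for 0.5hr RT. Homogeneous time-resolved fluorescence cAMP detection after 1hr, expressed as 665/615 nm ratio.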

[17] = molecular target: D(2) dopamine receptor (Homo sapiens) (UniProt P14416); experiment: Dopamine D2 receptor (DRD2) small molecule agonists, cell-based qHTS assay (AID 1963594); further: nearly all actives have a fitted effect of over 35% in size
How it was run: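 HEK293 cells stably expressing DRD2 were cultured 24 h at 37 C, then given Ro20-1724 (0.1 mM final) and compounds for 10 min at room temperature. NKH477 (200nM) was then added for 30 min. cAMP was read by HTRF.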

[18] = molecular target: D(2) dopamine receptor (Homo sapiens) (UniProt P14416); experiment: Dopamine D2 receptor (DRD2) small molecule antagonists, cell-based qHTS assay (AID 1963595; active means well fitted inhibition curve with a large enough effect in the signal ratio in the repeat runs, with a control signal flat; the % refers to the signal ratio)
How it was run: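 DRD2-HEK293; 0.1 mM Ro20-1724; cpd 10 min RT; NKH477 200 nM + quinpirole 12 nM, 30 min RT; HTRF cAMP (cAMP-d2/anti-cAMP cryptate), 665/620 nm ratio after 1 h.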

[19] = molecular target: Beta-2 adrenergic receptor (Homo sapiens) (UniProt P07550); experiment: Adrenergic beta2 receptor (ADRB2) small molecule agonists, cell-based qHTS assay (AID 1963593);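 further: CHO cells stably overexpressing human ADRB2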
How it was run: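 CHO cells stably over-expressing ADRB2 were plated overnight at 37C, then dosed with compounds plus a stimulation mix containing 100uM IBMX and 25uM Ro-20-1724 for 0.5hr at room temperature. cAMP was measured by HTRF competition, 1hr.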
On the % scale 0 is the no-effect control and ±100 the full control effect.

Sequence of Beta-2 adrenergic receptor (Homo sapiens) (P07550 whole entry, looked up): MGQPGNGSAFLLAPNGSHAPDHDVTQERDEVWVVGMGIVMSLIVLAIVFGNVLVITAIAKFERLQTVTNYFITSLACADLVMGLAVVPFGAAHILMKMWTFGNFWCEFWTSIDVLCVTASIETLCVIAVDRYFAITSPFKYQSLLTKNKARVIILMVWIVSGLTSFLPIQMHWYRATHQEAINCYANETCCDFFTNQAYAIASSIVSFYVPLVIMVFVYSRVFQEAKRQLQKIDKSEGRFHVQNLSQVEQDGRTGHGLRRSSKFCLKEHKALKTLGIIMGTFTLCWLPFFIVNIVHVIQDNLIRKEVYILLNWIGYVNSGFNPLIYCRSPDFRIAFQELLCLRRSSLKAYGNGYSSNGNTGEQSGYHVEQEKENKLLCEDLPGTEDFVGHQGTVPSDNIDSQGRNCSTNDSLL
Sequence of 5-hydroxytryptamine receptor 2A (Homo sapiens) (P28223 whole entry, looked up): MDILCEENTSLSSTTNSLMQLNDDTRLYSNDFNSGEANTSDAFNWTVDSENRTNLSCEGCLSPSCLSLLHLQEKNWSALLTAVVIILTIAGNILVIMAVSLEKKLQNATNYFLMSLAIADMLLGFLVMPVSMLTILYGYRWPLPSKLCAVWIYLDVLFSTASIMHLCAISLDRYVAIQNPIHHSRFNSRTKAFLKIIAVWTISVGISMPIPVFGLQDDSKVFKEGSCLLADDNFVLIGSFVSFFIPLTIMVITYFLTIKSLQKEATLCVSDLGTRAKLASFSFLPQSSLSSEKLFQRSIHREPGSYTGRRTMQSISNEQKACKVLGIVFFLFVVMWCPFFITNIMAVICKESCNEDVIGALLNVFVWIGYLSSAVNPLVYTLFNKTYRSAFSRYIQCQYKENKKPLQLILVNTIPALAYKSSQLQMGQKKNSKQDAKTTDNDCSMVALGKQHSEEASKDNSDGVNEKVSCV
Sequence of D(2) dopamine receptor (Homo sapiens) (P14416 whole entry, looked up): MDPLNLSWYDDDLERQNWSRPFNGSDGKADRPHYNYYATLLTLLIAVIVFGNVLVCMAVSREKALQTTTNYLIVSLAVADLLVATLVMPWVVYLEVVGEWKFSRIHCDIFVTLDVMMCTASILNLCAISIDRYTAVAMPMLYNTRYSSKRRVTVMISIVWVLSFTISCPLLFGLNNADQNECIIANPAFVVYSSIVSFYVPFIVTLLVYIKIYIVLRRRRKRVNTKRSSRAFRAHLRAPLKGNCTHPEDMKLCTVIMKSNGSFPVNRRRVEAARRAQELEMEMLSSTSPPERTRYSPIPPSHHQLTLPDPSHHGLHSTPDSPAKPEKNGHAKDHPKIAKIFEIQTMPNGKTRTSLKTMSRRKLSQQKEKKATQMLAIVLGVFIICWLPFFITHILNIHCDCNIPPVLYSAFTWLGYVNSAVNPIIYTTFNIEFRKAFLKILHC
Sequence of Muscarinic acetylcholine receptor M1 (Homo sapiens) (P11229 whole entry, looked up): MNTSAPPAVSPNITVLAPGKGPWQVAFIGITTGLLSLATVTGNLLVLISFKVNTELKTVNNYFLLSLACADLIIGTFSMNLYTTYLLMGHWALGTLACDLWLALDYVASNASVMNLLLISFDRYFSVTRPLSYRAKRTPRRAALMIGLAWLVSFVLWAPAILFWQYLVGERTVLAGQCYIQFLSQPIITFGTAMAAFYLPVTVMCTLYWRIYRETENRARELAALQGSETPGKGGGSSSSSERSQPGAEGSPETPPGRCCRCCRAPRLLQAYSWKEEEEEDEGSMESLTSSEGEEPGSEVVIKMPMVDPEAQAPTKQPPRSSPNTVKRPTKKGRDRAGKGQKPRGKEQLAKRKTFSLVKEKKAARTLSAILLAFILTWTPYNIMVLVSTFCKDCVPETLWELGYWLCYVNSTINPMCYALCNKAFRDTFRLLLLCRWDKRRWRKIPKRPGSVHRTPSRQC
Sequence of KiSS-1 receptor (Homo sapiens) (Q969F8 whole entry, looked up): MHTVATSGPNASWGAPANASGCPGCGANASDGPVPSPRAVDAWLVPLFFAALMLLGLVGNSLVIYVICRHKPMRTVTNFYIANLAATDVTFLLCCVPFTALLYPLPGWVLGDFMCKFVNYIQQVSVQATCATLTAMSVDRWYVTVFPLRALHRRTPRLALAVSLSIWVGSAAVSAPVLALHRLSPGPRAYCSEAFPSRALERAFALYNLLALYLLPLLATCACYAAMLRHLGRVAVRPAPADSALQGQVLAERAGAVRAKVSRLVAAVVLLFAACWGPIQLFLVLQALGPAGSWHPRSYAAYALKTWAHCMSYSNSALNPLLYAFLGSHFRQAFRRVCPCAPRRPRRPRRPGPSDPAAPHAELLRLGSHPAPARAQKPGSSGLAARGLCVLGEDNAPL
Sequence of Gonadotropin-releasing hormone receptor (Homo sapiens) (P30968 whole entry, looked up): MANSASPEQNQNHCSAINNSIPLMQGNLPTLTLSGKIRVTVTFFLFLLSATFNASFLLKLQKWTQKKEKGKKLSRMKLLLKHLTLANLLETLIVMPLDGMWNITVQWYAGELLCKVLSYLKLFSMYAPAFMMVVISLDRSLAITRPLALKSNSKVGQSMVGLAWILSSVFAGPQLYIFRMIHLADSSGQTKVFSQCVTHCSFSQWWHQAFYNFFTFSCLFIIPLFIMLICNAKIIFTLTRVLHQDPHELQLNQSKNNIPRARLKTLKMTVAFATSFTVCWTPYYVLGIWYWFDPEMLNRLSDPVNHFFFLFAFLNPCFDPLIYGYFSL

Oc1ccc(Sc2ccc(O)cc2)cc1
inactive: Potency [1] | Potency [3] | Potency [4] | Potency [5] | Potency [6] | Potency [7] | Potency [8] | Potency [9] | Potency [10] | Potency [11] | Potency [12] | Potency [13] | Potency [14] | Potency [15] | Potency [16] | Potency [17] | Potency [18]
active: Potency [2] 57.2 µM

CCCCCCCCCCCC(=O)N(C)CC(=O)O
inactive: Potency [1] | activity, positive = activation [2] 0.794% [at 8.39 µM] | Potency [3] | Potency [4] | Potency [5] | Potency [6] | Potency [7] | Potency [8] | Potency [10] | Potency [11] | Potency [12] | activation [13] -0.383% [at 6.97 µM] | activation [14] -0.74% [at 8.39 µM] | activity change, negative = inhibition [15] 5.29% [at 8.39 µM] | Potency [16] | Potency [19] | Potency [17] | Potency [18]

COC(=O)/C=C/c1ccccc1
inactive: Potency [1] | Potency [2] | Potency [3] | Potency [4] | Potency [5] | Potency [6] | Potency [7] | Potency [8] | Potency [10] | Potency [11] | Potency [12] | Potency [13] | Potency [14] | Potency [15] | Potency [16] | Potency [19] | Potency [17] | Potency [18]

OC1CCCC1
inactive: Potency [1] | Potency [2] | Potency [3] | Potency [4] | Potency [5] | Potency [6] | Potency [7] | Potency [8] | Potency [10] | Potency [11] | Potency [12] | Potency [13] | Potency [14] | Potency [15] | Potency [16] | Potency [19] | Potency [17] | Potency [18]

CNCCS(=O)(=O)O
inactive: Potency [1] | Potency [2] | Potency [3] | Potency [4] | Potency [5] | Potency [7] | Potency [8] | Potency [9] | Potency [10] | Potency [11] | Potency [12] | Potency [13] | Potency [14] | Potency [15] | Potency [16] | Potency [19] | Potency [17] | Potency [18]

CC(=O)Nc1ncc([N+](=O)[O-])s1
inactive: Potency [1] | Potency [2] | Potency [3] | Potency [4] | Potency [5] | Potency [6] | Potency [7] | Potency [8] | Potency [9] | Potency [10] | Potency [12] | Potency [13] | Potency [14] | Potency [15] | Potency [16] | Potency [19] | Potency [17] | Potency [18]

COc1ccc(Br)c(C)c1
inactive: Potency [1] | Potency [2] | Potency [3] | Potency [4] | Potency [5] | Potency [6] | Potency [7] | Potency [8] | Potency [9] | Potency [10] | Potency [11] | Potency [12] | Potency [13] | Potency [14] | Potency [15] | Potency [16] | Potency [17] | Potency [18]

CC(C)(C)c1cc(C(C)(C)C)c(O)c(C(C)(C)C)c1
inactive: Potency [3] | Potency [4] | Potency [5] | Potency [6] | Potency [8] | Potency [9] | Potency [10] | Potency [12] | Potency [13] | Potency [15] | Potency [16] | Potency [19] | Potency [17] | Potency [18]
inactive and 48.6 µM (active): Potency [1]
active: Potency [2] 30.6 µM | Potency [11] 5.49 µM

CCC/C=C/C=O
inactive: Potency [1] | Potency [2] | Potency [3] | Potency [4] | Potency [5] | Potency [6] | Potency [7] | Potency [8] | Potency [10] | Potency [11] | Potency [12] | Potency [13] | Potency [14] | Potency [15] | Potency [16] | Potency [19] | Potency [17] | Potency [18]

— PubChem BioAssay (Tox21)
